Experimental data from PubChem BioAssay (NCI).
About 79,000 compounds went through this panel and 15% of them were active in at least one assay; those are over-represented in the sample as a whole. No stated cut-off is given here; in the data, active means growth inhibition above about 70%; inactive means the rest.

Key:
[1] = NCI Yeast Anticancer Drug Screen. Data for the rad50 strain (AID 155);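 further: 0% = growth of vehicle-only cultures of the same strain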; conditions: S. cerevisiae rad50 strain growth inhibition; at 50.0 µM; hits give high values
Method in brief: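 Growth of the mutant yeast was measured after compound exposure and referenced to vehicle-treated cultures.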

[2] = NCI Yeast Anticancer Drug Screen. Data for the mec2-1 strain (AID 157); conditions: S. cerevisiae mec2-1 strain, at 50.0 µM, hits give high values
Method in brief: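 Test agents were screened against the mec2-1 yeast strain, with defined DNA repair or cell cycle alteration. Growth was scored as inhibition against vehicle-only controls.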

[3] = NCI Yeast Anticancer Drug Screen. Data for the sgs1 mgt1 strain (AID 161);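 further: 0% = growth of cultures given vehicle only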; conditions: S. cerevisiae sgs1 mgt1 strain, at 50.0 µM, hits give high values
Method in brief: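 Test agents were incubated with a DNA-repair-mutant yeast strain. Growth was then read and compared against vehicle-treated controls.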

[4] = NCI Yeast Anticancer Drug Screen. Data for the cln2 rad14 strain (AID 165);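 further: 0% = growth equal to vehicle treated cultures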; conditions: S. cerevisiae cln2 rad14 strain, at 50.0 µM, hits give high values
Method in brief: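 Growth of compound-exposed yeast (cln2 rad14 genotype) measured and expressed as inhibition relative to vehicle.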

[5] = NCI Yeast Anticancer Drug Screen. Data for the bub3 strain (AID 167); conditions: S. cerevisiae bub3 mutant strain, at 50.0 µM, hits give high values
Method in brief: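 Whole-cell yeast assay. The mutant strain was incubated with compounds, and growth inhibition was determined by comparison with vehicle-treated cells.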

[6] = NCI Yeast Anticancer Drug Screen. Data for the mlh1 rad18 strain (AID 175); conditions: S. cerevisiae mlh1 rad18 strain growth inhibition; at 50.0 µM; hits give high values
Method in brief: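 In this whole-cell yeast screen, a strain with altered DNA damage repair is challenged with compound, and its growth is measured against matched vehicle-treated controls.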

Measured: growth inhibition

Cc1cc(-c2ccccc2)nc(Nc2cc3ccccc3[nH]2)n1
inactive: [1] -8.6% | [2] 13.2% | [3] -17.6% | [4] 0.05% | [5] -4.25% | [6] 0.4%

CCOC(=O)c1c(-c2ccccc2)nn(CC(N)=O)c1CO
inactive: [1] -15.9% | [2] -5.15% | [3] 10.4% | [4] 23.1% | [5] 18.2% | [6] -10.7%

Cc1ncc(Cl)c2cc3ccccc3cc12
inactive: [1] -2.4% | [2] 2.1% | [3] -0.7% | [4] -24.6% | [5] -3.25% | [6] -7.55%

CSc1sc2ccc(S(=O)(=O)O)cc2[n+]1C
inactive: [1] 24.1% | [2] -6.7% | [3] 15.7% | [4] -4.4% | [5] -1.85% | [6] 9.8%

COc1ncc(/C=C2\OC(=O)c3ccccc32)c(OC)n1
inactive: [1] 1.6% | [2] -16.1% | [3] 19.9% | [4] 2.6% | [5] 6.05% | [6] 16.9%

CC1=CC=NN2C(=O)[C@H](C)C2C1 (stereo partly specified)
inactive: [1] 5.8% | [2] 0.75% | [3] 0.3% | [4] 10.3% | [5] -9.05% | [6] 9.6%

Cc1ccc(C(C)(CCC(=O)O)c2ccc(C)o2)o1
inactive: [1] 36.2% | [2] 12.2% | [3] 7.35% | [4] 45.2% | [5] 8.5% | [6] 25.4%

CCC(CC)C(=O)OCCc1ccccc1
inactive: [1] 5% | [2] 3.05% | [3] -2.35% | [4] -6.3% | [5] 9.9% | [6] 0.75%

O=C(NNC(=O)c1ccncc1)c1ccncc1
inactive: [1] -22.9% | [2] 1.2% | [3] -9.45% | [4] -30.3% | [5] -2.4% | [6] -23.9%

CCOC(=O)c1ccccc1C(=O)c1ccccc1O
inactive: [1] -5.8% | [2] -18% | [3] -1.6% | [4] -0.45% | [5] -5.45% | [6] 18.4%

COc1ccc(C(C)=O)c(O)c1OC
inactive: [1] -3.3% | [2] 4.7% | [3] 9.1% | [4] -3.35% | [5] -3.1% | [6] 3%

CCCCOC(=O)c1c2nc3c(C(=O)OCCCC)ccc(C)c3oc-2c(C)c(=O)c1NC(C)=O
inactive: [1] 19.4% | [2] 5.1% | [3] 6.95% | [4] 4.9% | [5] -5.3% | [6] 5.2%

CS(=O)(=O)OCCCCCCCCCOS(C)(=O)=O
inactive: [1] -10.9% | [2] -26.1% | [3] -3.6% | [4] -0.05% | [5] -18.8% | [6] -12.3%

COc1cc(C2OCCO2)ccc1O
inactive: [1] 12.8% | [2] 7.05% | [3] -0.35% | [4] 39% | [5] 5.05% | [6] -11%

CCCOC(=O)c1ccc(Cl)c(Cl)c1
inactive: [1] 10.6% | [2] 7.85% | [3] 2.5% | [4] -58.2% | [5] -6.15% | [6] 5.9%

CC1=CC(=O)C=CC1=Nc1ccc(N(C)C)cc1
inactive: [1] 19.3% | [2] 32.6% | [3] 47.9% | [4] 9.35% | [5] 39.4% | [6] 16.4%

Oc1ccc2ccccc2c1C(c1ccccc1)N1CCOCC1 (stereo unspecified)
inactive: [1] -2.5% | [2] -11% | [3] -5.9% | [4] -24.7% | [5] -12.4% | [6] -15.2%

COc1ccc(N=c2nc3n4c(c(Br)cc(Br)c4n2)NC(C(Br)(Br)Br)=N3)cc1
inactive: [1] 1.7% | [2] 1.2% | [3] 6.25% | [4] -15.3% | [5] 4.35% | [6] 41.1%

CC(O)CCNC(c1ccccc1)C(O)c1ccccc1 (stereo unspecified)
inactive: [1] 3% | [2] -6.95% | [3] -2.85% | [4] -7.4% | [5] 14.6% | [6] -0.85%

CC1(C)OC2C(CO)OC(n3cnc4c(=S)nc(N)[nH]c43)C2O1 (stereo unspecified)
inactive: [1] 18.6% | [2] 12.8% | [3] 2.5% | [4] -24.1% | [5] 12.5% | [6] 21.7%

CC(C)C1(C(C)C)OCC(CO)O1 (stereo unspecified)
inactive: [1] 9.55% | [2] -7.75% | [3] -7.85% | [4] -60.2% | [5] 16.4% | [6] -9.3%
